# Test results taken from PubChem BioAssay (EPA / NIEHS).
# Results filed as inconclusive are left out. Activity calls are given as the source filed them. The calls were made as follows: active = hit-call score of the fitted dose curve at least 0.9, where 1 is the maximum; inconclusive = response in the unintended direction; inactive = score below 0.9.
# How the values were obtained:
# [1] = target: Peroxisome proliferator-activated receptor gamma (Homo sapiens) (UniProt P37231); assay: ATG_PPARg_TRANS: Attagene TRANS-FACTORIAL HepG2 Assay for human Peroxisome Proliferator-activated Receptor-gamma (PPARg) (AID 2283007)
# How it was run: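 Read-out: reporter mRNA induction, detected by fluorescence after RT-PCR and capillary electrophoresis. Transiently transfected human HepG2 liver cells carrying a chimeric NR-Gal4 construct were dosed for 24 h; activity was fitted upward relative to DMSO.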
# [2] = target: human RAR-related Orphan Receptor gamma (RORg), RORC (gene 6097) (UniProt P51449); assay: ATG_RORg_TRANS: Attagene TRANS-FACTORIAL HepG2 Assay for human RAR-related Orphan Receptor gamma (RORg) (AID 2283011)
# How it was run: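 Chimeric RORg-Gal4 transactivation in transfected HepG2; 24 h exposure; RT-PCR/capillary electrophoresis readout of reporter mRNA, DMSO baseline.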
# [3] = target: human Thyroid Receptor alpha (THRa1), THRA (gene 7067) (UniProt P10827); assay: ATG_THRa1_TRANS: Attagene TRANS-FACTORIAL HepG2 Assay for human Thyroid Receptor alpha (THRa1) (AID 2283014)
# How it was run: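 Measured here is mRNA from a GAL4-UAS reporter in transfected HepG2 cells carrying a Gal4-fused receptor, 24 h post-dose. DMSO served as negative control and baseline.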
# [4] = target: Nuclear receptor subfamily 1 group I member 2 (Homo sapiens) (UniProt O75469); assay: ATG_PXR_TRANS: Attagene TRANS-FACTORIAL HepG2 Assay for human Pregnane X Receptor (PXR) (AID 2283008)
# How it was run: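 Multiplexed TRANS reporter panel in HepG2; this component tracks PXR-Gal4-driven reporter mRNA after 24 h dosing, measured by RT-PCR with capillary electrophoresis fluorescence, fitted against DMSO.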
# [5] = target: Retinoic acid receptor RXR-alpha (Homo sapiens) (UniProt P19793); assay: ATG_RXRa_TRANS: Attagene TRANS-FACTORIAL HepG2 Assay for human Retinoid X Receptor alpha (RXRa) (AID 2283012)
# How it was run: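 Measures exogenous chimeric NR-GAL4 activity in transfected HepG2 liver cells after 24 h of dosing. Induced reporter mRNA was detected by RT-PCR with capillary electrophoresis, and gain of signal was analysed against DMSO.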
# [6] = target: human Retinoid X Receptor beta (RXRb), RXRB (gene 6257) (UniProt P28702); assay: ATG_RXRb_TRANS: Attagene TRANS-FACTORIAL HepG2 Assay for human Retinoid X Receptor beta (RXRb) (AID 2283013)
# How it was run: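 Chimeric receptor-Gal4 activity was assessed in transiently transfected human HepG2 cells after 24 h exposure. Transcripts from GAL4-UAS reporters were quantified by fluorescent RT-PCR and capillary electrophoresis, with DMSO as negative control and baseline.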
# [7] = target: human Vitamin D Receptor (VDR), VDR (gene 7421) (UniProt P11473); assay: ATG_VDR_TRANS: Attagene TRANS-FACTORIAL HepG2 Assay for human Vitamin D Receptor (VDR) (AID 2283022)
# How it was run: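 Multiplexed TRANS reporter in HepG2; 24 h treatment; reporter mRNA by RT-PCR plus capillary electrophoresis; upregulation scored relative to DMSO.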
# [8] = target: human Retinoic Acid Receptor gamma (RARg), RARG (gene 5916) (UniProt P13631); assay: ATG_RARg_TRANS: Attagene TRANS-FACTORIAL HepG2 Assay for human Retinoic Acid Receptor gamma (RARg) (AID 2283009)
# How it was run: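 TRANS format measured activity of exogenous NR-GAL4 fusion (RARg) in transfected HepG2 liver cells after 24 h dosing. Induced reporter RNA was detected by RT-PCR/capillary electrophoresis fluorescence, analysed in the positive direction against DMSO.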
# [9] = target: human RAR-related Orphan Receptor beta (RORb), RORB (gene 6096) (UniProt Q92753); assay: ATG_RORb_TRANS: Attagene TRANS-FACTORIAL HepG2 Assay for human RAR-related Orphan Receptor beta (RORb) (AID 2283010)
# How it was run: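 Transfect HepG2 with multiple GAL4-UAS reporter transcription units; dose chemicals for 24 h; isolate RNA, reverse-transcribe and PCR-amplify reporter sequences; label, digest and resolve fragments by capillary electrophoresis; fit increases relative to DMSO.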
# human Vitamin D Receptor (VDR), VDR (gene 7421), sequence (P11473 whole entry, looked up): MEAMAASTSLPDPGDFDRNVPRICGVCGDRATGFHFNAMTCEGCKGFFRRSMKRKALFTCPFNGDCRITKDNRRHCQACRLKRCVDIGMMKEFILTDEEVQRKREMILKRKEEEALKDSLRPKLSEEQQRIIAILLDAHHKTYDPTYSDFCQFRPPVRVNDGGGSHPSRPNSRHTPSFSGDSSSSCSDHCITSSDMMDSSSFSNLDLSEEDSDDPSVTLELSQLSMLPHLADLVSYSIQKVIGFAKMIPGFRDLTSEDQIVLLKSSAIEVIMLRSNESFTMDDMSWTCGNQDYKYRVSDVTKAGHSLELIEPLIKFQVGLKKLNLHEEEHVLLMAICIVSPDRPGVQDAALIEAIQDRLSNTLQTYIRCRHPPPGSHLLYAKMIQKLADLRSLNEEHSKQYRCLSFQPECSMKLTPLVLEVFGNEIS
# human Retinoic Acid Receptor gamma (RARg), RARG (gene 5916), sequence (P13631 whole entry, looked up, the tested form may be a part): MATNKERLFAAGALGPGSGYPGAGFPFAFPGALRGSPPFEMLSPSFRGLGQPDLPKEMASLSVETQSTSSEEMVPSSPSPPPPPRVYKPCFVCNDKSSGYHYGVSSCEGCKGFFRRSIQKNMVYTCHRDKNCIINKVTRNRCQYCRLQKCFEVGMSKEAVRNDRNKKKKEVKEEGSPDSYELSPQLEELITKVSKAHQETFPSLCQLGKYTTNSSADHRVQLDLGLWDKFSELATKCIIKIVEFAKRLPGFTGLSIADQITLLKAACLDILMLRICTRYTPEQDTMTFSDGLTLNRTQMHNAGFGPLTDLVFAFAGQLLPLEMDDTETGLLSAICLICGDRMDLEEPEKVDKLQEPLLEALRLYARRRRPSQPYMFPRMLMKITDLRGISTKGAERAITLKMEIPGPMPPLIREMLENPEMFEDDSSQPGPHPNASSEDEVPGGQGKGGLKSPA
# human Retinoid X Receptor beta (RXRb), RXRB (gene 6257), sequence (P28702 whole entry, looked up, the tested form may be a part): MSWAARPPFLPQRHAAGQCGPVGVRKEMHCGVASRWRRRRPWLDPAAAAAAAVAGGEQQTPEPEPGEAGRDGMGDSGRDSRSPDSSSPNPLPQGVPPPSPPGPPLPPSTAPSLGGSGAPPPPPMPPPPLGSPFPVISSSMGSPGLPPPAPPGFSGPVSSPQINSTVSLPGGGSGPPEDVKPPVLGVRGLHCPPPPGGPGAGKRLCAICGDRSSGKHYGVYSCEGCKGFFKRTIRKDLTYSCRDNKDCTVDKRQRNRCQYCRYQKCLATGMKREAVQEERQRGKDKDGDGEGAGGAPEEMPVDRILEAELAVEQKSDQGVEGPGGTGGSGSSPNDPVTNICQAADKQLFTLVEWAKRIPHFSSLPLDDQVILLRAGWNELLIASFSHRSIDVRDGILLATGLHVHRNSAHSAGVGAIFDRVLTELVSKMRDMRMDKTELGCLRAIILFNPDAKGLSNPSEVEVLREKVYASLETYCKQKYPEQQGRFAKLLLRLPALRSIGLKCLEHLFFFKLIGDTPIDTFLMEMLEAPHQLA
# Retinoic acid receptor RXR-alpha (Homo sapiens), sequence (P19793 whole entry, looked up, the tested form may be a part): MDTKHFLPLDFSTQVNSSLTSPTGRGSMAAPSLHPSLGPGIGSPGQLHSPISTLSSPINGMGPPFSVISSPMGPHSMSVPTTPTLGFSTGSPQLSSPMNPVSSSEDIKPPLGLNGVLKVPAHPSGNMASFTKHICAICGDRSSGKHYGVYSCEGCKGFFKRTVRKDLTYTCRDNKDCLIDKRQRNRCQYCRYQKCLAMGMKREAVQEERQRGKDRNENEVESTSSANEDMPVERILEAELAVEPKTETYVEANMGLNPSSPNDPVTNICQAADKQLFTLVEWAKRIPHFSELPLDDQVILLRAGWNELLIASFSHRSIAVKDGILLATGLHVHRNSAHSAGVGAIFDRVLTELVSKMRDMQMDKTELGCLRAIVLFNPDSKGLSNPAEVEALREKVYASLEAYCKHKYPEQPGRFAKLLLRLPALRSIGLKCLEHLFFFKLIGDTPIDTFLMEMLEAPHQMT
# Peroxisome proliferator-activated receptor gamma (Homo sapiens), sequence (P37231 whole entry, looked up, the tested form may be a part): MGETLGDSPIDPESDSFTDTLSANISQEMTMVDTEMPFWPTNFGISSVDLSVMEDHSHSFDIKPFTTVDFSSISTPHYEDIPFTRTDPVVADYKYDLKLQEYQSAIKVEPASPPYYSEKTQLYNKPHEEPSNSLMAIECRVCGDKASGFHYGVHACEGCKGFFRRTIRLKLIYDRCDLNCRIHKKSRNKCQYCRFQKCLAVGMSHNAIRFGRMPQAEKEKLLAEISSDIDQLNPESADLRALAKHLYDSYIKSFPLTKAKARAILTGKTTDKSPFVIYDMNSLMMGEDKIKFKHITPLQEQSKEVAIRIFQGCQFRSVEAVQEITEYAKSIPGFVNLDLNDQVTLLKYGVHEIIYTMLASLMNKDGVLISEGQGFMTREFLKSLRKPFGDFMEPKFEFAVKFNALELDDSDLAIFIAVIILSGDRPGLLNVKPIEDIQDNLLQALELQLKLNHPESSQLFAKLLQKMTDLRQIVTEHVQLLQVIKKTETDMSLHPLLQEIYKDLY
# human Thyroid Receptor alpha (THRa1), THRA (gene 7067), sequence (P10827 whole entry, looked up, the tested form may be a part): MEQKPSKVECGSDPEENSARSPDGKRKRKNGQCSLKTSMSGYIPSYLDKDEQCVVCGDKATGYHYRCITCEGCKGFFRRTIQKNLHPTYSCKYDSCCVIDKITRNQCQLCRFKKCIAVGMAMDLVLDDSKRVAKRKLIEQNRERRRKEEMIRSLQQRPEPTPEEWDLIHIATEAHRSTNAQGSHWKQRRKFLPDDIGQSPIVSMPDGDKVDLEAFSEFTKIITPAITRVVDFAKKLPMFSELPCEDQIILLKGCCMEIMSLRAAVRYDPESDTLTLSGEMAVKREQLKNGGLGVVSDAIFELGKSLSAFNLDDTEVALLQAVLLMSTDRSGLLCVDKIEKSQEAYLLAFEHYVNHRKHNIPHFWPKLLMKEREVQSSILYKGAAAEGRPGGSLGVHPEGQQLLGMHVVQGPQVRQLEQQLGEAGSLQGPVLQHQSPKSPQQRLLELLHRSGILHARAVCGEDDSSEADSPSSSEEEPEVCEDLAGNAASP
# Nuclear receptor subfamily 1 group I member 2 (Homo sapiens), sequence (O75469 whole entry, looked up, the tested form may be a part): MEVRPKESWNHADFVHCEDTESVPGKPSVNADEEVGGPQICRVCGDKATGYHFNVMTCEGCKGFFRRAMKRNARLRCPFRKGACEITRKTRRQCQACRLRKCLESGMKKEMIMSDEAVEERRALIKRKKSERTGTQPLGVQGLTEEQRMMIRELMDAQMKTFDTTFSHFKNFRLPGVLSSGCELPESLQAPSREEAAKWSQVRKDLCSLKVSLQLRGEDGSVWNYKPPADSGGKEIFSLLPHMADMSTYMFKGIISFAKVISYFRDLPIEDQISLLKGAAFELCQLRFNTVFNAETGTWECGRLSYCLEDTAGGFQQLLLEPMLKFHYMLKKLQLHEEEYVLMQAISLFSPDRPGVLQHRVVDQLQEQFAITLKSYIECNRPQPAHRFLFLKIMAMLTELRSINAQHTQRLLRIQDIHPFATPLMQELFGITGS
# human RAR-related Orphan Receptor beta (RORb), RORB (gene 6096), sequence (Q92753 whole entry, looked up, the tested form may be a part): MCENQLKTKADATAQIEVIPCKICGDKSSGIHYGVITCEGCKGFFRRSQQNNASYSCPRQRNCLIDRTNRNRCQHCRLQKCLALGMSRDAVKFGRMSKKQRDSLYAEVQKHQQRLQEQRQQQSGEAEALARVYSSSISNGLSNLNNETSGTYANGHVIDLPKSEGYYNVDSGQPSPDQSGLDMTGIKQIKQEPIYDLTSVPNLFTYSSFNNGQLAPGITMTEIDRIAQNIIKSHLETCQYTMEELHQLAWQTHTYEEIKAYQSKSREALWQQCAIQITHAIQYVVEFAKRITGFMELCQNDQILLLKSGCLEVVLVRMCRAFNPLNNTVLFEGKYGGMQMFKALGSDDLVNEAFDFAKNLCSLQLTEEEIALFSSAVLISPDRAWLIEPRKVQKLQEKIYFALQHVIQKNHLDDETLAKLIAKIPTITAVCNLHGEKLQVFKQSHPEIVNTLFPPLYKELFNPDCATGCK
# human RAR-related Orphan Receptor gamma (RORg), RORC (gene 6097), sequence (P51449 whole entry, looked up, the tested form may be a part): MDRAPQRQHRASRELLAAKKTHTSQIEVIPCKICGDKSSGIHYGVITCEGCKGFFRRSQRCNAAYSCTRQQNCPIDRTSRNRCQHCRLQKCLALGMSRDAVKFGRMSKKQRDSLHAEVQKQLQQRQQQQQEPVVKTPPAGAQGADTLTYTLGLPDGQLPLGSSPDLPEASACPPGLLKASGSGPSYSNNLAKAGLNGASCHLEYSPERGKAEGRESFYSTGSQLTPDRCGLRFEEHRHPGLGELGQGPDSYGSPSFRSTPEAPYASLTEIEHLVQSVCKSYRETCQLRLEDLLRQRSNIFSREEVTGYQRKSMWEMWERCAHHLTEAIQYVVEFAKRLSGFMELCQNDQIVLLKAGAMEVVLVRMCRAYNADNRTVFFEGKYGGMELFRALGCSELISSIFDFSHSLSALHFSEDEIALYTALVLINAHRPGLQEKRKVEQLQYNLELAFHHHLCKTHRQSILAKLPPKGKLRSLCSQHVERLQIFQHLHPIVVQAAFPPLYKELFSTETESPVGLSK
compound,measurement,setting,value
Cc1ccc(CCl)cc1,outcome,[1],inactive
same,outcome,[2],inactive
same,outcome,[3],inactive
CC(C)[C@H](C(=O)OC(C#N)c1cccc(Oc2ccccc2)c1)c1ccc(OC(F)F)cc1 (some centres undefined),outcome,[1],inactive
same,AC50,[4],0.693 µM (active)
same,outcome,[3],inactive
O=NN1CCCCCCC1,outcome,[1],inactive
same,outcome,[5],inactive
same,outcome,[6],inactive
O=C(NC(=O)c1c(F)cccc1F)Nc1cc(Cl)c(Oc2ncc(C(F)(F)F)cc2Cl)c(Cl)c1,outcome,[1],inactive
same,outcome,[4],inactive
same,outcome,[3],inactive
same,outcome,[7],inactive
CN(C)[C@@H]1C(=O)C(C(N)=O)=C(O)[C@@]2(O)C(=O)C3=C(O)c4c(O)ccc(Cl)c4[C@@](C)(O)[C@H]3C[C@@H]12,outcome,[8],inactive
same,outcome,[2],inactive
same,outcome,[5],inactive
same,outcome,[7],inactive
CC(C)(C)c1ccc(CCOc2ncnc3ccccc23)cc1,outcome,[4],inactive
same,outcome,[5],inactive
same,outcome,[6],inactive
same,outcome,[7],inactive
CCCCS(=O)(=O)Cl,outcome,[4],inactive
same,outcome,[9],inactive
same,outcome,[2],inactive
same,outcome,[7],inactive
CCOc1cc(C=O)ccc1O,outcome,[9],inactive
same,outcome,[2],inactive
same,outcome,[5],inactive
same,outcome,[6],inactive
CCCCCCCCCCCCOS(=O)(=O)O,outcome,[4],inactive
same,outcome,[9],inactive
same,outcome,[5],inactive
same,AC50,[6],33.4 µM (active)
CS(=O)(=O)c1ccc(C(=O)C2C(=O)CCCC2=O)c(Cl)c1COCC(F)(F)F,outcome,[4],inactive
same,outcome,[2],inactive
same,outcome,[5],inactive
same,outcome,[7],inactive
FC(F)OCC(F)(F)C(F)(F)F,outcome,[4],inactive
same,outcome,[5],inactive
same,outcome,[6],inactive
same,outcome,[7],inactive
CC(C)(C1CCC(O)CC1)C1CCC(O)CC1 (centres undefined),outcome,[4],inactive
same,outcome,[5],inactive
same,outcome,[6],inactive
same,outcome,[7],inactive
C=C(C)[C@@H]1CC=C(C=O)CC1,AC50,[1],22.5 µM (active)
same,outcome,[3],inactive
same,outcome,[7],inactive
Nc1ccc(-c2ccccc2)cc1,outcome,[4],inactive
same,outcome,[9],inactive
same,outcome,[5],inactive
same,outcome,[6],inactive
same,outcome,[3],inactive
c1ccc2c(c1)Oc1ccccc1O2,outcome,[4],inactive
same,outcome,[9],inactive
same,outcome,[2],inactive
same,outcome,[5],inactive
same,outcome,[6],inactive
same,outcome,[7],inactive
Nc1cccnc1,outcome,[1],inactive
same,outcome,[5],inactive
same,outcome,[3],inactive
same,outcome,[7],inactive
C#C[C@]1(O)CC[C@H]2[C@@H]3CCC4=CC(=O)CC[C@]4(C)[C@H]3CC[C@@]21C,outcome,[2],inactive
same,outcome,[5],inactive
same,outcome,[3],inactive
CCCCCCCCCCCCBr,AC50,[1],43.3 µM (active)
same,outcome,[6],inactive
O=[N+]([O-])c1cc([As](=O)(O)O)ccc1O,outcome,[4],inactive
same,outcome,[9],inactive
same,outcome,[6],inactive
same,outcome,[3],inactive
same,outcome,[7],inactive
Brc1ccc(Oc2c(Br)cc(Br)cc2Br)c(Br)c1,outcome,[4],inactive
same,outcome,[9],inactive
same,outcome,[2],inactive
same,outcome,[5],inactive
same,outcome,[6],inactive
O=[N+]([O-])c1ccc(Cl)c([N+](=O)[O-])c1,outcome,[9],inactive
same,outcome,[2],inactive
ClCCCCl,outcome,[4],inactive
same,outcome,[2],inactive
same,outcome,[5],inactive
same,outcome,[7],inactive
C[N+](C)(C)Cc1ccccc1,outcome,[1],inactive
same,outcome,[5],inactive
same,outcome,[3],inactive
same,outcome,[7],inactive
ClCCN1CCOCC1,outcome,[2],inactive
same,outcome,[6],inactive
same,outcome,[7],inactive
NNCCO,outcome,[2],inactive
same,outcome,[5],inactive
same,outcome,[3],inactive
same,outcome,[7],inactive
CC(O)(CS(=O)(=O)c1ccc(F)cc1)C(=O)Nc1ccc(C#N)c(C(F)(F)F)c1 (centres undefined),outcome,[4],inactive
same,outcome,[8],inactive
same,outcome,[3],inactive
CCC[CH2][Sn]([Cl])([Cl])[CH2]CCC,AC50,[1],0.73 µM (active)
same,outcome,[3],inactive
O=NN1CCOCC1,outcome,[1],inactive
same,outcome,[5],inactive
same,outcome,[3],inactive
same,outcome,[7],inactive
O=c1[nH]c2ccccc2n1C1CCN(CCCC(c2ccc(F)cc2)c2ccc(F)cc2)CC1,outcome,[4],inactive
same,outcome,[5],inactive
same,outcome,[7],inactive
CC(C)(C#N)N=NC(C)(C)C#N,outcome,[4],inactive
same,outcome,[6],inactive
CNC(=O)CSP(=O)(OC)OC,outcome,[1],inactive
same,outcome,[3],inactive
C=CC(=O)NC(C)(C)CC(C)=O,outcome,[4],inactive
same,outcome,[9],inactive
same,outcome,[2],inactive
same,outcome,[3],inactive
same,outcome,[7],inactive
C=CCOC(F)(C(F)(F)F)C(F)(F)F,outcome,[1],inactive
same,outcome,[5],inactive
same,outcome,[3],inactive
same,outcome,[7],inactive
CC1(C)COP(Oc2ccccc2)OC1,outcome,[8],inactive
same,outcome,[2],inactive
same,outcome,[5],inactive
same,outcome,[6],inactive
same,outcome,[7],inactive
N#CS,outcome,[4],inactive
same,outcome,[9],inactive
same,outcome,[5],inactive
same,outcome,[6],inactive
C1CCC(C2CCCCC2)CC1,outcome,[4],inactive
same,outcome,[9],inactive
same,outcome,[2],inactive
same,AC50,[6],66.1 µM (active)
same,outcome,[3],inactive
same,outcome,[7],inactive
CC(C)(c1ccccc1)c1cc(-n2nc3ccccc3n2)c(O)c(C(C)(C)c2ccccc2)c1,outcome,[4],inactive
same,outcome,[8],inactive
same,outcome,[2],inactive
same,outcome,[3],inactive
C=CCc1ccccc1O,outcome,[4],inactive
same,outcome,[5],inactive
same,outcome,[6],inactive
CCOc1ccc(N)cc1,outcome,[7],inactive
CN(N=O)c1ccc([N+](=O)[O-])cc1,AC50,[1],31.9 µM (active)
same,outcome,[6],inactive
same,outcome,[3],inactive
same,outcome,[7],inactive
CNC(=O)O/N=C/C(C)(C)S(C)(=O)=O,outcome,[9],inactive
same,outcome,[6],inactive
OC(c1ccc(Cl)cc1)(c1ccc(Cl)cc1)c1cccnc1,outcome,[1],inactive
same,outcome,[7],inactive
CCCSP(=S)(OCC)Oc1ccc(SC)cc1 (centres undefined),AC50,[1],15.2 µM (active)
same,outcome,[6],inactive
same,outcome,[7],inactive
